# About 83,000 compounds went through this panel and 20% of them were active in at least one assay; those are over-represented in the sample as a whole.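 Assay: single dose, 48 h. Readout: percent growth (0 = no net growth; negative = cell death). Active: <10.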 Values without a mark were called inactive. Calls of active or inactive are those of the source.
# What was measured:
# Experiment in all cases: NCI-60 one-dose screen, 48 h (100 = growth as untreated, 0 = no growth, -100 = all killed)
# Conditions in all cases: 10 µM unless noted
# [1] = system: T-47D breast
# [2] = system: BT-549 breast
# [3] = system: MDA-MB-435 melanoma
# [4] = system: SW-620 colon
# [5] = system: MCF7 breast
# [6] = system: HCT-116 colon
# [7] = system: HCC-2998 colon
# [8] = system: KM12 colon
SMILES,growth [1],growth [2],growth [3],growth [4],growth [5],growth [6],growth [7],growth [8]
O=C1N/C(=N\c2nnc(-c3ccc(O)cc3)s2)S/C1=C\c1ccccc1O,97.9%,97%,94.4%,96.1%,88.4%,91.7%,106%,96.7%
COc1ccc(-c2nc(SCC(C)C)nc(Nc3ccc(C)cc3)c2C#N)cc1,32.4%,85.8%,86.7%,54.4%,70.3%,33.5%,92.5%,80.8%
CCCCN(CCC)CCCCCCCCCCN1CCCc2ccccc21,102%,89.6%,85.2%,43.9%,76.2%,58.3%,98.3%,45.2%
CCOC(=O)NNc1[nH]c(-c2ccc(OC)cc2)cc1C#N,44.1%,101%,85%,107%,69.2%,85.4%,39.1%,74.7%
O=C1C(=O)c2ccccc2C(O)=C1CCCc1ccc(C2CCCC2)cc1,59.8%,40.3%,42%,24.3%,33.3%,16.6%,36.7%,27.6%
CCCCN(CCCC)CC(O)CN(CC)CC (stereo not given),97.6%,96.1%,92.2%,99.3%,96%,97%,102%,108%
O=C(CBr)OCc1ccc([N+](=O)[O-])o1,95.2%,118%,107%,83.2%,98.4%,106%,95.2%,105%
CCOC(=O)C1=C(C(F)(F)F)NC(=S)NC1CN1C(=O)c2ccccc2C1=O (stereo not given),107%,118%,118%,93.1%,88.4%,103%,63.3%,111%
COc1ccc(/C=C/C(=O)/C=C/c2cc3ccccc3[nH]c2=O)cc1,57.1%,64.9%,13.6%,36.4%,14.5%,-30.8% (active),96.7%,27.6%
COc1ccc(CNCCCN2C(=O)c3ccc4c5c(ccc(c35)C2=O)C(=O)N(CCCNCc2ccc(OC)c(OC)c2OC)C4=O)c(OC)c1OC,-40.1% (active),-90.5% (active),-87.5% (active),-94.6% (active),-85% (active),-71.2% (active),-92.8% (active),-89.9% (active)
CCCC(=O)NNc1[nH]c(-c2ccc(OC)cc2)cc1C(=O)OCC,63.9%,99.4%,95.2%,95.5%,104%,109%,75.2%,98.9%
COC(=O)CC(=O)C(=O)OC,99.9%,101%,120%,104%,97.6%,93.4%,104%,106%
CN(CCC#N)c1ccc(/C=C(\C#N)c2cccc(C(F)(F)F)c2)cc1,56.7%,60.1%,1.34% (active),40.4%,34.2%,57.6%,78.5%,38.5%
COCC(=O)NNc1[nH]c(-c2ccc(OC)cc2)cc1C#N,106%,113%,102%,114%,108%,110%,133%,104%
Cc1c(CN(C)C)cc(C(C)C)cc1C(C)C,131%,118%,111%,104%,96.7%,104%,104%,114%

# From PubChem BioAssay (NCI)
